# Measured values as given in ChEMBL document CHEMBL2218924, “A broad activity screen in support of a chemogenomic map for kinase signalling research and drug discovery” (Biochem J, 2013).
# Experiments:
# [1] = target: T1, Serine/threonine-protein kinase BRSK1 (Homo sapiens) (UniProt Q8TDC3); details: at 1 µM
# T1 sequence (whole entry): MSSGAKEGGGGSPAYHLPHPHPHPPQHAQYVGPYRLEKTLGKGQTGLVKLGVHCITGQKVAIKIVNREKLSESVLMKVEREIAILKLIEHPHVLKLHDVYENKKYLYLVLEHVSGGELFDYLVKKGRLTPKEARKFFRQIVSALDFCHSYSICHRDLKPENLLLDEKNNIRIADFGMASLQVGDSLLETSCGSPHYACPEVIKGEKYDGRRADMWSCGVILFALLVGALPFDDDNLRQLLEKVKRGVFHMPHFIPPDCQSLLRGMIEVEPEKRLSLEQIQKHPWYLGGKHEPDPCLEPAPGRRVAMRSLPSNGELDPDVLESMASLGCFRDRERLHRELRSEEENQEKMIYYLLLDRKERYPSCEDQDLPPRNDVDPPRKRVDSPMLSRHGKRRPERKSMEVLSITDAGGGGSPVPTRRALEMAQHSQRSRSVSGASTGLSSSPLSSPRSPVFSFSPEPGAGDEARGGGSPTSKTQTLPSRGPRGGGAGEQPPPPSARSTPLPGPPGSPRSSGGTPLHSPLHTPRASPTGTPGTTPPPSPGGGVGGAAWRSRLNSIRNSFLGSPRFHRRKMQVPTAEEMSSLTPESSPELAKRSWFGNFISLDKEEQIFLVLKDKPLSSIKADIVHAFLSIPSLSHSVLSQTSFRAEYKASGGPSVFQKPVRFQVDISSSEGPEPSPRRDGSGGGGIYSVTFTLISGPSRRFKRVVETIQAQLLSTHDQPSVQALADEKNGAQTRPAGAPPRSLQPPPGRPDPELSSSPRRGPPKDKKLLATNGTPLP
# [2] = target: T1, Serine/threonine-protein kinase BRSK1 (Homo sapiens); details: at 10 µM
# [3] = target: T2, Serine/threonine-protein kinase BRSK2 (Homo sapiens) (UniProt Q8IWQ3); details: at 1 µM
# T2 sequence (whole entry): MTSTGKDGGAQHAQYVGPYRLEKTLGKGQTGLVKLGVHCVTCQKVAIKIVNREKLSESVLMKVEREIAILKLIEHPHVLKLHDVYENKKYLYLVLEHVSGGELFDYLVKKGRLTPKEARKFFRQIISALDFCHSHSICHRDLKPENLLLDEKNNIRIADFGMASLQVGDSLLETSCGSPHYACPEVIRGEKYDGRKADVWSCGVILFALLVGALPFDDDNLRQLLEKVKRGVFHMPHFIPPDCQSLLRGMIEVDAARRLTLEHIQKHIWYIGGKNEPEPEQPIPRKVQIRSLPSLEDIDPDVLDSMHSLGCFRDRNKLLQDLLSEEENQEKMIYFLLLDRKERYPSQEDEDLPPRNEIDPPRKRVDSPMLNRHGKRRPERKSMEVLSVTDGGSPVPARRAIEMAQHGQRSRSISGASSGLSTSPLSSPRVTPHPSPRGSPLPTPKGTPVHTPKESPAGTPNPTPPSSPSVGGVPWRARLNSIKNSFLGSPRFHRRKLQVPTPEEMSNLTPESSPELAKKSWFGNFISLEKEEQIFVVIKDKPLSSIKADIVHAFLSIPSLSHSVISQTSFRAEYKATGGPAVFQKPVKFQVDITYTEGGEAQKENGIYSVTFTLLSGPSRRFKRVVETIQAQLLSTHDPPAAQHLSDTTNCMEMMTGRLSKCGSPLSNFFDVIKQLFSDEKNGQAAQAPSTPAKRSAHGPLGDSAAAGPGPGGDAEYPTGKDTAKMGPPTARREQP
# [4] = target: T2, Serine/threonine-protein kinase BRSK2 (Homo sapiens); details: at 10 µM
# [5] = target: T3, Cyclin-dependent kinase 1/cyclin B1 (Homo sapiens) (UniProt P06493+P14635); details: at 1 µM
# [6] = target: T4, Cyclin-dependent kinase 2/cyclin A (Homo sapiens) (UniProt P24941+P20248+P78396); details: at 1 µM
# [7] = target: T4, Cyclin-dependent kinase 2/cyclin A (Homo sapiens); details: at 10 µM
# [8] = target: T5, Cyclin-dependent kinase 2/cyclin E (Homo sapiens) (UniProt P24864+P24941+O96020); details: at 1 µM
# [9] = target: T3, Cyclin-dependent kinase 1/cyclin B1 (Homo sapiens); details: at 10 µM
# [10] = target: T5, Cyclin-dependent kinase 2/cyclin E (Homo sapiens); details: at 10 µM
# T3 sequence (P06493 whole entry, looked up): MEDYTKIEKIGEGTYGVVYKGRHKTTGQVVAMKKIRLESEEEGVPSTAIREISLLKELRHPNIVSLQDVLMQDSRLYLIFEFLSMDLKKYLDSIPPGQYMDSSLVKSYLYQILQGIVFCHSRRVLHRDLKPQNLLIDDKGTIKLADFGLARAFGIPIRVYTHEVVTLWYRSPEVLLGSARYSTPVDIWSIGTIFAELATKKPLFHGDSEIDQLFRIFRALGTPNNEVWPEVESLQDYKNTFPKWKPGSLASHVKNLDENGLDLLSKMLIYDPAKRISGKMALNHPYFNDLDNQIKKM
# T3 sequence (P14635 whole entry, looked up): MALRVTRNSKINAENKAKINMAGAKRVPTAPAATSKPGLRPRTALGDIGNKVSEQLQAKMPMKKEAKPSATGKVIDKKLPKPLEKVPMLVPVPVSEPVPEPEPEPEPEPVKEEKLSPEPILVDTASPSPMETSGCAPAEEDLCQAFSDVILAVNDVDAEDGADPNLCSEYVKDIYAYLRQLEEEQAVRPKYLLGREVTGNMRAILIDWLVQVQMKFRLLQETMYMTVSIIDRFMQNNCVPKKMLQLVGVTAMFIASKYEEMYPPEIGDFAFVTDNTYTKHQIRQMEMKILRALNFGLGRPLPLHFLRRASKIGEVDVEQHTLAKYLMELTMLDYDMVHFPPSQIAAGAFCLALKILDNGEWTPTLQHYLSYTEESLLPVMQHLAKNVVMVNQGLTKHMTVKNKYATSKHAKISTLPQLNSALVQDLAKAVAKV
SMILES,residual activity [1],residual activity [2],residual activity [3],residual activity [4],residual activity [5],residual activity [6],residual activity [7],residual activity [8],residual activity [9],residual activity [10]
CC(C)N(CCC(=O)c1ccc2ccccc2c1)Cc1ccccc1,87%,,,,,,,,,
COc1ccc2c(c1)c(C1=C(c3c[nH]c4ccccc34)C(=O)NC1=O)cn2CCCN(C)C,41%,48%,67%,31%,104%,112%,70%,100%,,
O=S(=O)(NCCNC/C=C/c1ccc(Br)cc1)c1cccc2cnccc12,80%,53%,,,,,,,,
CC(C)(C)n1nc(Cc2cccc3ccccc23)c2c(N)ncnc21,90%,91%,111%,98%,106%,130%,57%,107%,92%,69%
Nc1nc(Nc2ccc(S(N)(=O)=O)cc2)nn1C(=O)c1c(F)cccc1F,55%,12%,40%,15%,1%,-1%,1%,2%,0%,-1%
Cn1c2ccccc2c2c3c(c4c5ccccc5n(CCC#N)c4c21)CNC3=O,6%,6%,7%,6%,20%,22%,17%,7%,18%,12%
Cc1cc(C)c(/C=C2\C(=O)Nc3ccccc32)[nH]1,75%,57%,100%,48%,,,,,,
COc1ccc(Cl)cc1NC(=O)Nc1cc(C)nc2ccccc12,60%,64%,77%,100%,,,88%,,,
Nc1ncnc2[nH]nc(Nc3ccc(F)cc3)c12,74%,18%,65%,12%,,,49%,91%,21%,59%
NC(=O)c1ccc(-c2nc(-c3ccc4c(c3)OCCO4)c(-c3ccccn3)[nH]2)cc1,99%,77%,119%,97%,,96%,85%,92%,,87%
O=C1Nc2ccc(Cl)cc2/C1=C/c1cc(Cl)c(O)c(Cl)c1,40%,29%,86%,47%,95%,118%,79%,95%,97%,97%
Nc1ncnc2c1cnn2-c1ccccc1,23%,23%,97%,54%,,125%,94%,98%,,
CCN(CC)CCNC(=O)c1c(C)[nH]c(/C=C2\C(=O)Nc3ccc(Cl)cc32)c1C,6%,9%,29%,10%,,134%,69%,98%,57%,65%
O=C(CCCc1ccc(-c2ccccc2F)cc1)Nc1ccc(O)cc1,102%,83%,107%,105%,,96%,98%,101%,,92%
Oc1cccc(-c2nc(N3CCOCC3)c3oc4ncccc4c3n2)c1,95%,84%,96%,100%,,129%,93%,,,
NC(=O)Nc1sc(-c2ccc(F)cc2)cc1C(N)=O,55%,15%,83%,18%,100%,59%,21%,79%,57%,26%
O=C1NC(=O)c2c1c1c3ccccc3[nH]c1n1cncc21,32%,25%,23%,17%,83%,64%,61%,58%,53%,35%
N#C/C(=C1/Nc2ccccc2S1)c1ccnc(NCCc2cccnc2)n1,80%,45%,96%,29%,,81%,33%,,,
CN(C)S(=O)(=O)c1ccc2c(c1)/C(=C/c1cc3c([nH]1)CCCC3)C(=O)N2,97%,75%,40%,50%,88%,87%,77%,96%,95%,97%
CCCC(=O)Oc1ccc2[nH]c(C(=O)c3cc4ccccc4[nH]3)cc2c1,90%,91%,96%,,,133%,99%,105%,,95%
O=C1NC(=O)C(c2c[nH]c3ccccc23)=C1c1c[nH]c2ccccc12,27%,35%,73%,35%,,97%,19%,79%,39%,30%
O=C(NC(NC(=S)Nc1ccc(F)c([N+](=O)[O-])c1)C(Cl)(Cl)Cl)C(c1ccccc1)c1ccccc1 (stereo not drawn),91%,63%,93%,73%,,,96%,90%,,77%
O=c1cc(N2CCNCC2)oc2c(-c3ccccc3)cccc12,70%,74%,98%,95%,104%,125%,87%,,102%,103%
O=C(c1cc2cc(O)ccc2[nH]1)c1cc2cc(O)ccc2[nH]1,5%,7%,37%,6%,60%,78%,9%,50%,15%,13%
CC(C)c1nn(-c2c(Cl)cccc2Cl)c2nc(Cc3ccc(OCCO)cc3)[nH]c(=O)c12,70%,78%,,93%,3%,0%,0%,-1%,0%,-3%
